# In a collection of fitness landscapes (doi:10.1126/science.1257360):
# Whole data set: some 140,000 sequences, median “enrichment ratio after two sorts for PhoP signalling” near 0, cut for the highest 2% near 11. This excerpt belongs to a sample that is enriched for the highest values.
# B1: PhoQ; a variant is named by its letters at X, in order, P23837 (parent)
# chain: MKKLLRLFFPLSLRVRFLLATAAVVLVLSLAYGMVALIGYSVSFDKTTFRLLRGESNLFYTLAKWENNKLHVELPENIDKQSPTMTLIYDENGQLLWAQRDVPWLMKMIQPDWLKSNGFHEIEADVNDTSLLLSGDHSIQQQLQEVREDDDDAEMTHSVAVNVYPATSRMPKLTIVVVDTIPVELKSSYMVWSWFIYVLSANLLLVIPLLWVAAWWSLRPIEALAKEVRELEEHNRELLNPATTRELTSLVRNLNRLLKSERERYDKYRTTLTDLTHSLKTPLXXLQXXLRSLRSEKMSVSDAEPVMLEQISRISQQIGYYLHRASMRGGTLLSRELHPVAPLLDNLTSALNKVYQRKGVNISLDISPEISFVGEQNDFVEVMGNVLDNACKYCLEFVEISARQTDEHLYIVVEDDGPGIPLSKREVIFDRGQRVDTLRPGQGVGLAVAREITEQYEGKIVAGESMLGGARMEVIFGRQHSAPKDE
# Variants of: B1
# Test: enrichment ratio after two sorts for PhoP signalling (ratio (wild type AVST 3.29)); higher = more functional
# Conditions: with PhoP (E. coli)
row,Variant,enrichment ratio
1,RSQR,≤ 0.25
2,YMEV,≤ 0.25
3,GDIV,8.68
4,GDVM,28.9
5,GDTV,13.7
6,GDYM,≤ 0.25
7,GDDV,≤ 0.25
8,GDTM,4.42
9,GDVA,≤ 0.25
10,GDVI,20
11,TDVI,11.8
12,LTVI,≤ 0.25
13,FDVI,≤ 0.25
14,GDNY,≤ 0.25
15,INWI,≤ 0.25
16,VNRI,≤ 0.25
17,NHGQ,≤ 0.25
18,MSWY,5.91
19,SPRG,≤ 0.25
20,PPYC,≤ 0.25
21,HEPW,≤ 0.25
22,EAAS,≤ 0.25
23,SSWV,0.518
24,SSAE,10.5

row,Variant,enrichment ratio
1,SSIV,14.2
2,SSID,≤ 0.25
3,KSII,≤ 0.25
4,SSAV,12.9
5,SSMV,18.9
6,SSII,16.3
7,SPAV,≤ 0.25
8,SSYV,1.11
9,KSIV,≤ 0.25
10,SSPV,1.03
11,EHMI,≤ 0.25
12,WWKN,≤ 0.25
13,YRIR,≤ 0.25
14,HENW,≤ 0.25
15,GDFP,≤ 0.25
16,WFHL,≤ 0.25
17,EAAQ,≤ 0.25
18,SSMI,19
19,SSIE,≤ 0.25
20,SSMR,≤ 0.25
21,SSMD,3.52
22,SSIS,11.9
23,NSIS,≤ 0.25
24,KSIS,≤ 0.25

row,Variant,enrichment ratio
1,AQIV,9.59
2,ADIS,≤ 0.25
3,SSIM,18.4
4,SCIM,3.17
5,AQIS,13
6,ASCT,11.1
7,DRDN,≤ 0.25
8,ADGC,≤ 0.25
9,QENS,≤ 0.25
10,MSVE,≤ 0.25
11,VCLI,5.48
12,TNQT,7.38
13,SQIS,13.9
14,SSMS,11.7
15,SSEL,0.485
16,SSHF,≤ 0.25
17,DPIS,≤ 0.25
18,SSMG,10.3
19,KSMF,≤ 0.25
20,SQIV,5.01
21,SSMF,12.7
22,SSMW,≤ 0.25
23,KSIL,≤ 0.25
24,SSIL,12.3

row,Variant,enrichment ratio
1,IRSG,≤ 0.25
2,FANW,≤ 0.25
3,HNPM,≤ 0.25
4,CVPS,≤ 0.25
5,FSNW,≤ 0.25
6,APGD,≤ 0.25
7,SFDK,≤ 0.25
8,MPYC,≤ 0.25
9,EQDL,≤ 0.25
10,KSIG,≤ 0.25
11,KSME,≤ 0.25
12,FDIM,≤ 0.25
13,SCII,5.01
14,STME,8.24
15,KSIM,≤ 0.25
16,FSIM,11.9
17,TSIG,≤ 0.25
18,SDII,11.7
19,SYII,≤ 0.25
20,SSIG,11.5
21,SSME,16.6
22,KAWR,≤ 0.25
23,KQKI,≤ 0.25
24,TDSI,8.92

row,Variant,enrichment ratio
1,PNEG,≤ 0.25
2,MIVG,≤ 0.25
3,NTPE,≤ 0.25
4,KFFD,≤ 0.25
5,PYGG,≤ 0.25
6,PMVC,≤ 0.25
7,MEVQ,≤ 0.25
8,SLVQ,0.637
9,ATHP,≤ 0.25
10,SEVQ,11.9
11,ATVA,1.05
12,KYVQ,≤ 0.25
13,SCVQ,3.12
14,YTVQ,0.393
15,NEVQ,≤ 0.25
16,SQVQ,15.1
17,ATVQ,13.9
18,STVQ,12
19,NQCF,≤ 0.25
20,KRSQ,≤ 0.25
21,WTEW,≤ 0.25
22,QAYY,10.3
23,WESK,≤ 0.25
24,QQNY,2.46

row,Variant,enrichment ratio
1,WMDF,≤ 0.25
2,ACYH,≤ 0.25
3,QTFW,≤ 0.25
4,QCTH,≤ 0.25
5,QCCA,≤ 0.25
6,QCNH,≤ 0.25
7,GYDH,≤ 0.25
8,QCDH,18.8
9,QCGH,24.2
10,EMTV,≤ 0.25
11,PVLS,≤ 0.25
12,KFLE,≤ 0.25
13,KSER,≤ 0.25
14,FSLC,12.4
15,QFLC,≤ 0.25
16,MSTS,0.73
17,QGLC,15.9
18,FFLC,≤ 0.25
19,FPLC,≤ 0.25
20,SSLC,15.2
21,SYLC,0.631
22,FQLC,2.14
23,QPLC,≤ 0.25
24,MSLC,11.7

row,Variant,enrichment ratio
1,SILC,8.13
2,EGVI,≤ 0.25
3,VVAR,≤ 0.25
4,WYHC,≤ 0.25
5,SWDN,≤ 0.25
6,MGQS,≤ 0.25
7,LWFG,≤ 0.25
8,HKKG,≤ 0.25
9,RSIL,≤ 0.25
10,YKDC,≤ 0.25
11,IGWW,≤ 0.25
12,PKQD,≤ 0.25
13,LTKR,≤ 0.25
14,HYAP,≤ 0.25
15,KSLC,≤ 0.25
16,MMLC,≤ 0.25
17,TSLC,18.4
18,PNER,≤ 0.25
19,RFQL,≤ 0.25
20,AIAF,12.4
21,KKAF,≤ 0.25
22,SIAF,15.1
23,AKAF,5.84
24,KYAF,≤ 0.25

row,Variant,enrichment ratio
1,SQAF,3.99
2,GPRN,≤ 0.25
3,NCRE,≤ 0.25
4,DCLW,≤ 0.25
5,PYCA,≤ 0.25
6,HYKI,≤ 0.25
7,YMVL,≤ 0.25
8,DVFV,≤ 0.25
9,NGCS,≤ 0.25
10,GYCS,≤ 0.25
11,GGCS,13.1
12,GGCI,0.663
13,TGCS,13
14,RGCS,0.323
15,WLCL,≤ 0.25
16,LTCL,≤ 0.25
17,TTCL,18.5
18,STCL,15.7
19,YTCL,5.77
20,SLCL,11.2
21,PLCL,≤ 0.25
22,MTRL,≤ 0.25
23,GTCL,9.42
24,MTCL,12.8

row,Variant,enrichment ratio
1,MTCI,≤ 0.25
2,ITCL,≤ 0.25
3,GTAR,≤ 0.25
4,FHNH,≤ 0.25
5,YRKS,≤ 0.25
6,GQTP,≤ 0.25
7,THVR,≤ 0.25
8,MGQG,≤ 0.25
9,EIWF,≤ 0.25
10,RYFG,≤ 0.25
11,GLCL,13.5
12,GLEL,≤ 0.25
13,GLNL,≤ 0.25
14,MTME,≤ 0.25
15,IMWI,≤ 0.25
16,ADST,≤ 0.25
17,SMST,13.1
18,TIST,12.7
19,NGST,≤ 0.25
20,TGST,15.2
21,AHST,≤ 0.25
22,AGST,14.8
23,SMNT,≤ 0.25
24,AIST,6.85

row,Variant,enrichment ratio
1,RGST,≤ 0.25
2,KMST,≤ 0.25
3,NIST,≤ 0.25
4,RSCK,≤ 0.25
5,DWGV,≤ 0.25
6,FMYR,≤ 0.25
7,FQIQ,≤ 0.25
8,MCFN,4.25
9,NMST,≤ 0.25
10,HKST,≤ 0.25
11,AKST,6.32
12,DMST,≤ 0.25
13,TKST,15.4
14,AMST,12.2
15,YFCR,0.754
16,YQIY,≤ 0.25
17,WDCT,≤ 0.25
18,MGCY,29.2
19,QRCY,≤ 0.25
20,RGCY,≤ 0.25
21,MGWY,4.8
22,TGCY,8.48
23,GGCY,16.1
24,QHTT,≤ 0.25

row,Variant,enrichment ratio
1,KNTT,≤ 0.25
2,ERTE,≤ 0.25
3,QKMV,≤ 0.25
4,TYTC,≤ 0.25
5,TMSN,12.5
6,KMSG,≤ 0.25
7,DMSG,≤ 0.25
8,MMSN,≤ 0.25
9,NMSN,≤ 0.25
10,TMSG,24.1
11,PCVI,≤ 0.25
12,GRTV,≤ 0.25
13,QESS,19.7
14,QDSS,≤ 0.25
15,FFSS,≤ 0.25
16,QRSS,≤ 0.25
17,TESS,15
18,MESS,5.15
19,NESS,≤ 0.25
20,QGSS,14.4
21,FVSS,≤ 0.25
22,IMKM,≤ 0.25
23,LFRM,≤ 0.25
24,TWVL,≤ 0.25

row,Variant,enrichment ratio
1,WRGV,≤ 0.25
2,KLPK,≤ 0.25
3,EIYQ,≤ 0.25
4,CTCF,≤ 0.25
5,SQCF,11.4
6,STCF,15.9
7,KCCF,≤ 0.25
8,YTCF,2.21
9,MCCF,4.87
10,SRCF,≤ 0.25
11,NECF,≤ 0.25
12,SCCF,13.7
13,SECF,13.9
14,MECF,≤ 0.25
15,SNCF,4.82
16,PQGD,≤ 0.25
17,YMHS,≤ 0.25
18,GKRI,≤ 0.25
19,SAIV,3.88
20,ERRA,≤ 0.25
21,MTCF,1.4
22,LTCF,≤ 0.25
23,TTCF,17.7
24,IHTH,≤ 0.25

row,Variant,enrichment ratio
1,LQWA,≤ 0.25
2,TAIE,≤ 0.25
3,KAME,≤ 0.25
4,KAMY,≤ 0.25
5,TAME,15.7
6,NAMY,≤ 0.25
7,TAMY,17.4
8,RLHS,≤ 0.25
9,THTF,0.991
10,SFPM,≤ 0.25
11,RSPG,≤ 0.25
12,NAHL,≤ 0.25
13,IAHL,≤ 0.25
14,QAHL,16.7
15,TAHL,17.4
16,THHL,2.02
17,FFHL,≤ 0.25
18,KSHL,≤ 0.25
19,YAHL,≤ 0.25
20,QGHL,18.3
21,KAHL,≤ 0.25
22,QTHL,4.03
23,QSHL,13.5
